The record followed here is PubChem BioAssay AID720706 (Broad Institute, 2013).

Out of some 350,000 compounds screened, about 5,500 (1.6%) were called active.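 Rule for the calls: active = significant combined selectivity score with lowered wild-type GFP, culture density cut under 30%, mutant RFP and density less affected; inactive = any of these conditions unmet.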 The entries come from a sample that favours actives as a whole.

This assay is described as follows: reduced GFP signal of wild-type E. coli, primary screen, bacterial rRNA inhibitor project, GFP/RFP fluorescence, OD600, single point (AID 720706). To be noted: E. coli WT GFP vs humanized-ribosome RFP mutants, 24 h; GFP signal change (wild-type ribosome): stronger effect = lower value, DMSO median 0, no signal -100; OD600 change: measured here: OD600 growth, DMSO median 0, no signal -100; RFP signal change: measured here: RFP humanized mutant strains, DMSO median 0, no signal -100, concentration not given here.
Consider `COc1ccc(S(=O)(=O)N(C)C[C@@H]2OCCCC[C@@H](C)Oc3ccc(NS(C)(=O)=O)cc3C(=O)N([C@H](C)CO)C[C@@H]2C)cc1`, for which the GFP signal change (wild-type ribosome) is 2.26% (inactive), the OD600 change was 6.89% and the RFP signal change worked out at -2.21%.
For `CC[C@H](NC(=O)[C@H](Cc1ccccc1)NC(=O)[C@H]1O[C@@H](n2cnc3c(=O)[nH]c(N)nc32)[C@H](O)[C@@H]1O)c1ccccc1` the same measures were 13.7% (inactive), 14.1% and 2.61%.
For `Cc1ccc(N2C(=O)SC(N(CC(=O)O)c3ccc(C)cc3)C2=O)cc1` (stereo not drawn) the same measures were -19.1% (active), -12.3% and 8.05%.
Take `CC(NC(=O)Nc1ccc2c(c1)OCO2)c1ccncc1` (stereo not drawn): the GFP signal change (wild-type ribosome) is 13.1% (inactive), the OD600 change is 4.68% and the RFP signal change stood at 1.46%.
Turning to `CO[C@@H]1CN(C)C(=O)c2ccc(NC(=O)C3CC3)cc2OC[C@H](C)N(C(C)=O)C[C@H]1C`, the GFP signal change (wild-type ribosome) is 2.84% (inactive), the OD600 change is 2.36% and the RFP signal change was found to be -2.71%.
`C=CCn1c(-c2sc(-c3ccccc3)nc2C)n[nH]c1=S`: the GFP signal change (wild-type ribosome) was -24.3% (active), the OD600 change was -5.31% and the RFP signal change is 7.62%.
The matching figures for `Cc1cccc(-c2ccc([C@H]3[C@H](CO)N4CCCCN(S(=O)(=O)c5cn(C)cn5)C[C@@H]34)cc2)c1`: 2.02% (inactive), 3.81% and 1.54%.
For the compound `C[C@@H]1CN([C@@H](C)CO)C(=O)c2cccc(NC(=O)Nc3ccc(F)cc3)c2O[C@H]1CN(C)Cc1ccc(-c2ccccc2)cc1`, the GFP signal change (wild-type ribosome) was -7.51% (inactive), the OD600 change was -2.98% and the RFP signal change worked out at -0.352%.
As to `S=C(NCC1CCCO1)N1CCN(c2ccc(Cl)c(Cl)c2)CC1` (stereo not drawn), the GFP signal change (wild-type ribosome) was -56.8% (inactive), the OD600 change is -79.1% and the RFP signal change is -18.4%.
The matching figures for `COc1ccc(/C=C2\SC(=S)N(CCC(=O)N3CCOCC3)C2=O)cc1OC`: 10.4% (inactive), 16.7% and 0.46%.
For `O=C(NCC1CC1)[C@@H]1[C@@H](CO)[C@@H]2Cn3c(ccc(-c4ccncc4)c3=O)[C@H]1N2Cc1nccs1`, the GFP signal change (wild-type ribosome) was 2.96% (inactive), the OD600 change was 4.86% and the RFP signal change turned out to be -1.83%.
As for `CN(C)C(=O)c1ccc(-c2ccccc2[C@H]2[C@@H](CO)N(C(=O)C3CCCCC3)[C@H]2C#N)cc1`, the GFP signal change (wild-type ribosome) was -3.32% (inactive), the OD600 change amounted to 0.601% and the RFP signal change is -4.88%.
The matching figures for `CN(c1ccc(O)cc1)c1nc(-c2cccnc2)cs1`: -12.4% (inactive), -11.5% and -4.17%.
The matching figures for `O=C(N/N=C/c1ccco1)c1ccc(NC(=O)C2CC2)cc1`: 33.5% (inactive), 14.7% and 3.89%.
Consider `COc1cccc(CNC(=O)COC(=O)CN2C(=O)NC3(CCCCC3C)C2=O)c1` (stereo not drawn), for which the GFP signal change (wild-type ribosome) is 3.13% (inactive), the OD600 change is 0.95% and the RFP signal change came to 0.493%.
As for `CSc1ccc(CN(C)CC(=O)NCc2ccc(F)cc2)cc1`, the GFP signal change (wild-type ribosome) is -30.9% (active), the OD600 change is -24.5% and the RFP signal change was -8.04%.
The matching figures for `C[C@H]1CN([C@@H](C)CO)C(=O)Cc2cc(NC(=O)C3CC3)ccc2O[C@H]1CN(C)S(=O)(=O)c1ccc(Cl)cc1`: -2.58% (inactive), -5.07% and 2.87%.
The matching figures for `O=C(c1cccc(F)c1)N1CC(=O)N2[C@H](C1)[C@@H](c1ccc(C#Cc3ccc(F)cc3)cc1)[C@@H]2CO`: 1.74% (inactive), -7.67% and 4.35%.
With `O=C1[C@H](Cc2ccc(C(F)(F)F)cc2)CCn2nncc2COC[C@@H]2CCCCN12`, the GFP signal change (wild-type ribosome) was -1.75% (inactive), the OD600 change is -2.21% and the RFP signal change is -0.899%.
With `Cc1noc(C)c1NC(=O)Nc1ccc2c(c1)C(=O)N([C@H](C)CO)C[C@@H](C)[C@H](CN(C)Cc1ccncc1)O2`, the GFP signal change (wild-type ribosome) is 0.165% (inactive), the OD600 change was 5.53% and the RFP signal change is -0.035%.
With `COc1ccccc1S(=O)(=O)N[C@@H]1CC[C@H](CCn2cc(C3CCCC3)nn2)O[C@H]1CO`, the GFP signal change (wild-type ribosome) is 1.1% (inactive), the OD600 change came to 3.92% and the RFP signal change is -3.27%.
With `CC(C)=N/N=C1/NC(=O)C(Cc2ccccc2)S1` (stereo not drawn), the GFP signal change (wild-type ribosome) was 5.19% (inactive), the OD600 change was 0.06% and the RFP signal change is 4.42%.
In the case of `Cn1cc(CCC(=O)NC2CC2)c2ccccc21`, the GFP signal change (wild-type ribosome) is 4.27% (inactive), the OD600 change is 10.1% and the RFP signal change is -0.645%.
For `N#C[C@H]1[C@@H](c2ccc(C#CC3CCCC3)cc2)[C@H](CO)N1C(=O)Nc1ccc(F)cc1` the same measures were -20.3% (inactive), -36.1% and 20.2%.
The matching figures for `CC(CC(=O)O)C(=O)c1ccc(Cl)c([N+](=O)[O-])c1` (stereo not drawn): 10.7% (inactive), 9.82% and -3.76%.
For `O=C1N[C@H](Cc2ccccc2)COCc2cn(nn2)CC[C@@H]1Cc1ccc(-c2ccccc2)cc1`, the GFP signal change (wild-type ribosome) was -0.275% (inactive), the OD600 change is 6.34% and the RFP signal change is -4.54%.
For `O=C(NCc1nnc(SCC(=O)N2CCC(Cc3ccccc3)CC2)o1)c1ccco1`, the GFP signal change (wild-type ribosome) is -22.9% (active), the OD600 change was -18.5% and the RFP signal change came out at -1.19%.
The matching figures for `O=C(CCN1CCCCC1)NCC[C@@H]1CC[C@H](NS(=O)(=O)c2cccc(Cl)c2)[C@H](CO)O1`: 3.52% (inactive), 6.73% and 1.99%.
Turning to `C[C@@H]1CN([C@@H](C)CO)S(=O)(=O)c2ccc(C#CCN(C)C)cc2O[C@@H]1CN(C)S(=O)(=O)c1cccc(F)c1`, the GFP signal change (wild-type ribosome) is -0.828% (inactive), the OD600 change is -6.54% and the RFP signal change is 0.409%.
Turning to `C[C@H](CO)N1C[C@H](C)[C@@H](CN(C)C(=O)c2ccncc2)Oc2cc(C3=CCCCC3)ccc2S1(=O)=O`, the GFP signal change (wild-type ribosome) was -1.29% (inactive), the OD600 change is -9.47% and the RFP signal change is -3.74%.
For `NNc1nc2c(Cl)cccc2s1` the same measures were -27.1% (active), -15.6% and -0.505%.
